This note sets out measurements from PubChem BioAssay (NCI).

Experiment in all cases: NCI-60 one-dose screen, 48 h (100 = growth as untreated, 0 = no growth, -100 = all killed)
One test deals with HCT-15 colon. The settings on record: 10 µM unless noted.
Another test has as its system HT29 colon. The settings on record: 10 µM unless noted.
The subject of the next test is SNB-75 CNS. To be noted: 10 µM unless noted.
The next test relates to SNB-19 CNS. The settings on record: 10 µM unless noted.
The subject of the next test is U251 CNS. To be noted: 10 µM unless noted.
The subject of the next test is PC-3 prostate. The settings on record: 10 µM unless noted.
The test system of a further test is SK-MEL-5 melanoma. To be noted: 10 µM unless noted.
For a further test, the system named is UACC-62 melanoma. The settings on record: 10 µM unless noted.
The subject of the next test is LOX IMVI melanoma. To be noted: 10 µM unless noted.
The subject of another test is SK-MEL-28 melanoma. To be noted: 10 µM unless noted.
Another test deals with SK-MEL-2 melanoma. To be noted: 10 µM unless noted.
The test system of the next test is EKVX NSCLC. To be noted: 10 µM unless noted.
The test system of another test is SN12C renal. The settings on record: 10 µM unless noted.
The test system of another test is UO-31 renal. To be noted: 10 µM unless noted.
Another test deals with ACHN renal. To be noted: 10 µM unless noted.
Another test has as its system CAKI-1 renal. The settings on record: 10 µM.
The subject of a further test is A498 renal. The settings on record: 10 µM unless noted.
Another test relates to CCRF-CEM leukemia. The settings on record: 10 µM unless noted.
The next test deals with MOLT-4 leukemia. The settings on record: 10 µM unless noted.
For a further test, the system named is TK-10 renal. The settings on record: 10 µM unless noted.

About 83,000 compounds went through this panel and 20% of them were active in at least one assay; those are over-represented in the sample as a whole.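 A percent growth of 40 corresponds to 60% growth inhibition; 0 means no net growth; -100 means all cells died. Active threshold: below 10.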 Values without a mark were called inactive. Calls of active or inactive are those of the source.

As for `C/C=C/C=C1\C[C@H]2CO[C@H](O2)C1=O`, the growth in the test on HCT-15 colon is 80.8%; in the test with HT29 colon it was 108%; in the test on SNB-75 CNS, 106%; with SNB-19 CNS, 95.6%; with U251 CNS, 97.4%; with PC-3 prostate it was 96.5%. Further, the growth in the test on SK-MEL-5 melanoma was 98.5%; in the test with UACC-62 melanoma it was 89.5%; in the test with LOX IMVI melanoma it was 49.3%; in the test with SK-MEL-28 melanoma it was 104%; in the test with SK-MEL-2 melanoma, 100%; in the test with EKVX NSCLC, 103%. In addition, the growth with SN12C renal was 100%; in the test on UO-31 renal, 88.2%; with ACHN renal it was 103%; in the test with CAKI-1 renal it was 98%; with A498 renal it was 103%; in the test on CCRF-CEM leukemia it was 78.9%. Besides, the growth in the test on MOLT-4 leukemia is 90.4%.

Turning to `COc1ccc(OC)c(NC2=C(Cl)C(=O)C(C)=C(C)C2=O)c1`, the growth with HCT-15 colon is 94.7%; in the test on HT29 colon, 105%; with SNB-75 CNS, 71.7%; in the test with SNB-19 CNS it was 95.3%; in the test with U251 CNS, 94.1%; in the test with PC-3 prostate, 77.6%. In addition, the growth in the test with SK-MEL-5 melanoma was 89.6%; in the test on UACC-62 melanoma, 93.8%; in the test on LOX IMVI melanoma it was 89.1%; with SK-MEL-28 melanoma, 108%; in the test with SK-MEL-2 melanoma it was 95.7%; in the test with EKVX NSCLC, 77.4%. Also, the growth with SN12C renal was 92.8%; with UO-31 renal, 92.4%; in the test on ACHN renal it was 100%; in the test on CAKI-1 renal, 94%; in the test on A498 renal it was 91.6%; in the test on CCRF-CEM leukemia, 12.9%. In addition, in the test with MOLT-4 leukemia, the growth was 36%.

For `COc1ccc(-c2cc(-c3ccc(Cl)cc3)nc3nc(N)nn23)cc1`, the growth in the test with HCT-15 colon is 90.2%; in the test with HT29 colon, 99.5%; with SNB-75 CNS, 104%; in the test on SNB-19 CNS it was 91.5%; in the test on U251 CNS, 91%; in the test with PC-3 prostate it was 106%. Further, the growth is 93.6% in the test on SK-MEL-5 melanoma; 92.8% in the test with UACC-62 melanoma; 105% with LOX IMVI melanoma; 116% in the test with SK-MEL-28 melanoma; 103% in the test with SK-MEL-2 melanoma; 99.3% with EKVX NSCLC. Moreover, the growth with SN12C renal is 97.6%; in the test on UO-31 renal, 81%; in the test on ACHN renal it was 96.3%; in the test on CAKI-1 renal it was 83.7%; in the test on CCRF-CEM leukemia it was 95%; in the test on MOLT-4 leukemia it was 89%.

Take `COc1ccc(N2C(=O)c3cc(OC)c(OC)cc3NC2SCc2ccccc2)cc1` (stereo not drawn): the growth was 96.1% in the test with HCT-15 colon; 116% in the test on HT29 colon; 112% with SNB-75 CNS; 109% in the test with SNB-19 CNS; 108% with U251 CNS; 102% in the test on PC-3 prostate. The growth was 97% in the test with SK-MEL-5 melanoma; 93.8% in the test with UACC-62 melanoma; 94.8% with LOX IMVI melanoma; 96.9% in the test with SK-MEL-28 melanoma; 99.6% with SK-MEL-2 melanoma; 91.8% with EKVX NSCLC. For the same compound, the growth in the test with SN12C renal is 102%; with UO-31 renal, 88.4%; with TK-10 renal it was 129%; in the test on ACHN renal, 94.3%; with CAKI-1 renal, 104%; in the test on CCRF-CEM leukemia it was 105%. Further, in the test on MOLT-4 leukemia, the growth was 88%.

As for `Oc1ccc(CSc2nnc(-c3cnccn3)o2)c2cccnc12`, the growth with HCT-15 colon is 13.8%; in the test on HT29 colon, 25.2%; in the test with SNB-75 CNS, 26.5%; in the test with SNB-19 CNS it was 18.1%; with U251 CNS, 18.5%; in the test on PC-3 prostate, 15.2%. The growth in the test on SK-MEL-5 melanoma is -38.5% (active); with UACC-62 melanoma it was 15%; in the test with LOX IMVI melanoma, 17.5%; in the test on SK-MEL-28 melanoma, 37.6%; in the test with SK-MEL-2 melanoma, -2.52% (active); in the test with EKVX NSCLC, 19.3%. For the same compound, the growth was 6.71% (active) with UO-31 renal; 35.3% in the test with TK-10 renal; 0.457% (active) with ACHN renal; 2.13% (active) in the test on CAKI-1 renal; 18.1% in the test on CCRF-CEM leukemia; 16.9% in the test on MOLT-4 leukemia.

As to `CCOC(=O)C1=C(C)Nc2nc3ccccc3n2C1c1cccc(Br)c1` (stereo not drawn), the growth with HCT-15 colon is 48.5%; with HT29 colon, 49.3%; with SNB-75 CNS it was 53.9%; in the test on SNB-19 CNS, 77.2%; in the test with U251 CNS, 88.8%; in the test with PC-3 prostate it was 84.1%. Moreover, the growth with SK-MEL-5 melanoma is 80.4%; in the test on UACC-62 melanoma, 60.3%; in the test with LOX IMVI melanoma, 82.3%; with SK-MEL-28 melanoma, 84.9%; in the test with SK-MEL-2 melanoma it was 89.9%; in the test with EKVX NSCLC, 80.2%. Further, the growth is 95.1% in the test on SN12C renal; 73.7% in the test on UO-31 renal; 113% with TK-10 renal; 88.9% in the test on ACHN renal; 54.5% in the test on CAKI-1 renal; 69.3% in the test on MOLT-4 leukemia.

With `O=C1c2c(O)cc(O)cc2O[C@@H](c2ccc(O)cc2)[C@@H]1c1c(O)cc(O)c2c(=O)cc(-c3ccc(O)c(O)c3)oc12`, the growth was 101% in the test with HCT-15 colon; 101% in the test on HT29 colon; 82.6% in the test with SNB-75 CNS; 112% in the test on SNB-19 CNS; 110% with U251 CNS; 96.1% in the test on PC-3 prostate. The growth is 99.6% with SK-MEL-5 melanoma; 89.5% in the test with UACC-62 melanoma; 88.9% with LOX IMVI melanoma; 99.1% with SK-MEL-28 melanoma; 117% in the test with SK-MEL-2 melanoma; 91.9% in the test with EKVX NSCLC. The growth was 105% in the test with SN12C renal; 97.3% in the test with UO-31 renal; 85% in the test on ACHN renal; 120% with A498 renal; 114% in the test on CCRF-CEM leukemia; 121% in the test with MOLT-4 leukemia.

In the case of `COc1ccc(-c2cc(-c3cccc4ccccc34)n3c(n2)nc2ccccc23)cc1`, the growth in the test with HCT-15 colon was 42.8%; in the test with HT29 colon it was 33.8%; with SNB-75 CNS it was 35.5%; with SNB-19 CNS, 39.9%; in the test on U251 CNS, 33.1%; with PC-3 prostate, 35.8%. Also, the growth is 30.4% in the test with SK-MEL-5 melanoma; 33.7% in the test on UACC-62 melanoma; 45.7% in the test with LOX IMVI melanoma; 70.2% in the test on SK-MEL-28 melanoma; 79.1% with SK-MEL-2 melanoma; 74.9% in the test with EKVX NSCLC. For the same compound, the growth in the test with SN12C renal is 36.9%; in the test on UO-31 renal it was 29%; in the test on ACHN renal it was 19.7%; with CAKI-1 renal, 21%; in the test with A498 renal it was 41.5%; in the test on CCRF-CEM leukemia, 9.05% (active). The growth in the test with MOLT-4 leukemia is 2.23% (active).
